PubChem BioAssay AID434939 (The Scripps Research Institute Molecular Screening Center, 2010)
Out of some 2,300 compounds screened, about 2,000 (87%) were called active. Rule as the data show it: active = activation above about 11%; inactive = the rest. So high a share suggests a set chosen from earlier hits. These entries were drawn from the full list.

The compounds below were run against Nuclear receptor subfamily 1 group I member 2 (Homo sapiens) (UniProt O75469) (assay: activation of PXR luciferase reporter – cell-based, luciferase luminescence, counter-screen for AHR activator project (AID 434939;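 also: human hepatoma DPX-2 cells expressing full-length human PXR; 0% = DMSO and 100% = reference agonist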)). Details: at 11.6 µM, stronger effect = higher value.
Chain of Nuclear receptor subfamily 1 group I member 2 (Homo sapiens) (O75469 whole entry, looked up): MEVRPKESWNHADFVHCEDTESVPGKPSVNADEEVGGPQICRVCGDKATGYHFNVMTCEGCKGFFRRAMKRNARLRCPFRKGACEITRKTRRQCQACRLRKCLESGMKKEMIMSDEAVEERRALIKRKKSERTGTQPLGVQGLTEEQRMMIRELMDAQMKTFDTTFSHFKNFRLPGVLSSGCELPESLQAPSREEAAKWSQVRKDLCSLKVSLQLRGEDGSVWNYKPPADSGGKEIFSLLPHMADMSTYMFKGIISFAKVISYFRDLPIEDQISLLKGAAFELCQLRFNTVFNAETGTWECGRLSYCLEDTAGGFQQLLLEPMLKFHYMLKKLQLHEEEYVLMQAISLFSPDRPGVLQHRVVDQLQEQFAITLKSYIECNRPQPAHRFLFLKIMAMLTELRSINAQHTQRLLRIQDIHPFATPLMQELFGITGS
O=C(Nc1ccc(C2CC2(Cl)Cl)cc1)c1cccc([N+](=O)[O-])c1 (stereo not given) was tested, and the activation was 19.2% (active).
With COc1ccc(NC(=O)c2ccco2)cc1NC(=O)c1ccc(C#N)cc1F the activation was 14.9% (active).
With Cc1ccnc(-n2sc3ccccc3c2=O)n1 the activation was 25.7% (active).
For O=C(Nc1cccc(Cl)c1)C1CCCN(c2cnccn2)C1 (stereo not given), the activation was 29.6% (active).
With CCNC(=S)N1CCC(c2nc3cc(C)c(C)cc3[nH]2)CC1 the activation was 21.2% (active).
With CSc1ccc(C#N)cc1NC(=O)c1ccc(Cl)cc1 the activation was 18.5% (active).
COc1cc(/C=N/N=C(\N)c2nonc2N)cc(OC)c1OC was tested, and the activation was 14.7% (active).
In the case of Cc1nnc(NC(=O)/C=C/c2ccco2)s1, the activation was 36.6% (active).
With S=c1nc2ccccc2c2nc(-c3cccnc3)[nH]n12 the activation was 24.9% (active).
For Cc1ccnc(NC(=O)c2ccc(Cl)c([N+](=O)[O-])c2)c1, the activation was 42.9% (active).
In the case of COc1cc(CNCc2ccc3c(c2)OCO3)c([N+](=O)[O-])cc1OC, the activation was 36.7% (active).
For Cc1ccc(NC(=O)NNC(=O)c2sccc2-n2cccc2)cc1, the activation was 27% (active).
With COc1cccc(-n2c(SCC(=O)NC3CCCCC3)nc3n[nH]c(C)c3c2=N)c1 the activation was 160% (active).
For Cc1ccc(-c2nc(C#N)c(NCCCn3ccnc3)o2)cc1, the activation was 34.4% (active).
O=C(Nc1ccc(Cl)cn1)c1cnn2cccnc12 was tested, and the activation was 35.9% (active).
With O=C(CCCCn1c(=O)[nH]c2ccccc2c1=O)NCc1ccc2c(c1)OCO2 the activation was 37.2% (active).
For Cc1cc(N2CCOCC2)nc(-c2ccc(Br)cc2)n1, the activation was 43.3% (active).
With CC(C)n1ncc2c(C(=O)Nc3ccc(CC#N)cc3)cc(C3CC3)nc21 the activation was 48.4% (active).
For CSc1ncccc1C(=O)Nc1nc2ccc(F)cc2s1, the activation was 11.7% (active).
In the case of O=C(Cn1cncn1)N/N=C/c1c2ccccc2cc2ccccc12, the activation was 13.7% (active).
With Cc1ccc(NC(=O)Nc2cccnc2)cc1 the activation was 19.7% (active).
For OCCNc1nc(Nc2ccc(Cl)c(Cl)c2)nc2ccccc12, the activation was 13.8% (active).
For COc1ccccc1N1CCN(C(=O)c2cc3c(-c4ccc(Cl)cc4)nn(C)c3s2)CC1, the activation was 39.5% (active).
With O=C(N/N=C/c1c[nH]c2ccccc12)c1cc2ccccc2o1 the activation was 7.59% (inactive).
With Cc1nc2sc(C(=O)c3ccccc3)c(N)c2c2c1CCCC2 the activation was 69.6% (active).
In the case of COc1cccc(-c2nc3cc(C)ccc3o2)c1, the activation was 31.3% (active).
For Cc1nn2c3cc(N4CCOCC4)ccc3nc2c2ccccc12, the activation was 63.2% (active).
With C(=N\Nc1ccc2ccccc2n1)/c1ccc2c(c1)OCO2 the activation was -10.5% (inactive).
With O=C(Nc1cc(S(=O)(=O)Nc2ccc(Cl)cc2)ccc1O)c1ccc(F)cc1F the activation was 38.8% (active).
With Cc1cccc(N=Nc2c(O)[nH]c3ccc(F)cc23)c1 the activation was 16.1% (active).
CCOC(=O)N1CCN(C(=O)c2cc3c(-c4ccc(Cl)cc4)nn(C)c3s2)CC1 was tested, and the activation was 48.9% (active).
In the case of COc1cc2ccccc2cc1C(=O)Nc1ccc(N2CCOCC2)cc1, the activation was 30.4% (active).
CC(=O)Nc1ccc(-c2nc3ccccc3o2)cc1 was tested, and the activation was 10.9% (active).
With CCOC(=O)c1ccc2[nH]c3c(c2c1)CCCC3NC=O (stereo not given) the activation was 5.7% (inactive).
NC(=O)Nc1ccccc1C(=O)NCCc1ccccc1 was tested, and the activation was 18.7% (active).
